Rows were chosen to be rich in hits. Some 2.8% of all compounds tested hit in one or more screens of this group.
pPAFAH inh – pPAFAH (human) enzyme inhibition. Q13093. recombinant pPAFAH, FP-rhodamine probe fluorescence polarization. inhibition, % at 3.39 µM. hit rate 1.5% among 330,000;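 active = inhibition above the mean inhibition across the screen plus 3 SD, cut at about 25% in these data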;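 note: inhibitors block binding of the rhodamine activity-based probe so polarization drops; 0% = enzyme with DMSO and 100% = wells lacking pPAFAH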
PAFAH1B2 FP inh – blocks human PAF acetylhydrolase 1b catalytic subunit 2. P68402. recombinant PAFAH1B2, FP-rhodamine activity probe, fluorescence polarization. inhibition, % at 3.39 µM. hit rate 1.2% among 340,000. AID 492953;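 active = inhibition above the mean of all tested compounds plus 3 SD, cut at about 24% in these data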;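 note: 0% = enzyme with DMSO and 100% = wells lacking PAFAH1B2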
Fam108B inh – Fam108B inhibition, counter-screen for RBBP9 inhibitors; inhibition, % at 9.51 µM; AID 1947; hit rate 0.33% among 300,000; recombinant Fam108B, FP-Rh probe fluorescence polarization;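 active = inhibition above the screen mean inhibition plus 3 SD, computed separately per campaign, cut at about 18% in these data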;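 note: inhibitors lower polarization as less probe binds the enzyme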
PAFAH2 FP inh – inhibitors of human PAFAH2; AID 492956; recombinant PAFAH2, FP-rhodamine activity probe, fluorescence polarization; Q99487; inhibition, % at 3.39 µM; hit rate 0.99% among 340,000;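 active = inhibition above the mean over all tested compounds plus 3 SD, cut at about 30% in these data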;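 note: inhibitors block probe labeling of enzyme so polarization drops; 0% = enzyme with DMSO and 100% = wells lacking PAFAH2 protein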
PME-1 primary – PME-1 (human) inhibition; recombinant PME-1, FP-Rh probe fluorescence polarization; inhibition, % at 5.9 µM; hit rate 0.53% among 320,000;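 active = inhibition above the campaign mean of all compounds plus 3 SD, cut at about 26% in these data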;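 note: competitive labeling of PME-1 active site by serine hydrolase directed probe; 0% = PME-1 with DMSO and 100% = wells lacking PME-1 enzyme; inhibitors block probe labeling so polarization falls and inhibition rises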
Target sequence (Q9Y570 whole entry, looked up): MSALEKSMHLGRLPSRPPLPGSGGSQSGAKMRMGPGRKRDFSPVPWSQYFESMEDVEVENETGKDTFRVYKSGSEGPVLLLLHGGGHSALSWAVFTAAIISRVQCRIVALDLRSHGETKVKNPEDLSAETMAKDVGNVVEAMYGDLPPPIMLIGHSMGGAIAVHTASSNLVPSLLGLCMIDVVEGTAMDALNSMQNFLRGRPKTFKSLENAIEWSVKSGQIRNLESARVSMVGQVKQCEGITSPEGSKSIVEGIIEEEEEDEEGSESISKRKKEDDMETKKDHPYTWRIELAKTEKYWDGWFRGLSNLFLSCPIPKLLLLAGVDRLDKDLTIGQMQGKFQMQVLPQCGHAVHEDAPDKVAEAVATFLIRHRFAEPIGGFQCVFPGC
PAFAH1B3 FP inh – inhibitors of human PAFAH1B3 | hit rate 0.28% among 340,000 | AID 492972 | recombinant PAFAH1B3, FP-rhodamine probe, fluorescence polarization | inhibition, % at 3.39 µM;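 active = inhibition above the screen-wide average of all tested compounds plus 3 SD, cut at about 25% in these data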;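 note: 0% = enzyme with DMSO only and 100% = wells lacking PAFAH1B3 protein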
PAFAH2 FP conf – PAFAH2 (human) inhibition, confirmed | shares compounds with PAFAH2 FP inh | inhibition, % at 3.39 µM | AID 493030 | recombinant PAFAH2, FP-rhodamine activity probe, fluorescence polarization | hit rate 65% among 2,300;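 active = mean inhibition over three repeats above a set limit taken from the earlier primary screen, cut at about 30% in these data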;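 note: inhibitor blocks binding of rhodamine activity probe so polarization falls; 0% = enzyme with DMSO and 100% = wells lacking PAFAH2 protein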
* hit, by the source's call; · = not tested or not shown.

SMILES	pPAFAH inh	PAFAH1B2 FP inh	Fam108B inh	PAFAH2 FP inh	PME-1 primary	PAFAH1B3 FP inh	PAFAH2 FP conf
O=S(=O)(c1ccc(F)c(F)c1)N1CCN(c2ccccn2)CC1	3.1	6.8	-3.9	-2.5	6.0	17.3	·
O=C(Cc1cccc2ccccc12)Nc1ccc(Br)cc1C(=O)O	-7.1	7.0	-2.8	36.2*	-8.0	18.1	24.9
COc1ccc(C(=O)OCC(=O)Nc2ccc(Cl)cn2)cc1	5.6	2.5	-1.8	56.2*	-2.2	0.9	53.7*
N#CC(NC(=O)OCc1ccccc1)c1ccccc1 (centres undefined)	7.9	1.2	-1.6	5.4	-0.9	-4.4	·
COc1ccc(C(=O)OCC2CC(c3ccccc3)N(C)O2)cc1 (centres undefined)	11.3	3.5	4.0	56.3*	-2.0	12.9	44.7*
COc1ccc(/C=N/NC(=O)c2ccccc2O)cc1Cn1cc([N+](=O)[O-])cn1	2.8	-3.9	3.8	0.9	-1.1	6.1	·
O=C(CCS(=O)(=O)c1ccc(Br)cc1)N1CCN(c2ccccc2)CC1	4.7	4.8	1.0	32.5*	0.0	4.1	20.8
Nc1ccccc1-c1nc2ccccc2c(=O)o1	-6.3	6.0	3.5	30.2*	-2.1	12.6	21.4
COc1cccc(NC(=O)COC(=O)c2ccccc2C(=O)N(C)c2ccccc2)c1	3.6	0.1	·	71.2*	4.9	3.0	69.0*
CCCNC(=O)COC(=O)c1ccc(OCC(=O)Nc2ccccc2OC)c(OC)c1	-2.0	0.0	5.1	51.4*	-0.6	-6.0	44.8*
Cc1ccc(C(=O)ON=C2CCN(S(=O)(=O)c3ccccc3)CC2)cc1	13.5	0.6	3.0	89.8*	1.1	2.9	89.0*
Cc1[nH]c(C)c(S(=O)(=O)N2CCCCC2)c1C(=O)N1CCCCC1	3.5	2.9	0.0	3.2	-0.4	2.1	·
COc1ccc(Cl)cc1C(=O)OCC(=O)NC1CCCC(C)C1C (centres undefined)	·	6.9	·	34.8*	·	2.8	25.7
O=C(Nc1ccsc1C(=O)O)c1ccc(Cl)cc1	-7.0	7.9	4.8	31.3*	-0.5	10.5	19.4
C[C@]12c3[nH]c4cc(-c5ccco5)ccc4c3CCN1C(=O)[C@@H](CC(=O)NCCC1=CCCCC1)C[C@@H]2C(=O)N1CCOCC1	5.9	-0.3	·	1.4	·	2.5	·
Cc1cccc(C)c1NC(=O)COC(=O)Cc1ccsc1	23.2	3.4	0.0	-6.8	4.2	-1.6	·
CC(=O)c1ccc(S(=O)(=O)N2CCN(C(=O)c3ccc(-n4nc(C)c(Cl)c4C)cc3)CC2)cc1	-1.9	-7.3	·	49.5*	1.6	1.8	43.0*
COc1cc(/C=N/NC(=O)C(=O)NCC2CCCO2)ccc1O (centres undefined)	-3.4	4.1	3.7	-6.0	3.5	-0.6	·
CC(C)c1ccc(NC(=O)COC(=O)C2CC3C=CC2C3)cc1 (centres undefined)	23.9	2.3	·	44.3*	·	-0.7	23.9
Cn1cccc1C(=O)OCC(=O)Nc1ccc2c(c1)OCCO2	0.2	4.2	·	49.1*	·	7.2	33.1*
COc1ccc(-c2c(C)nn3c(C)cc(C)nc23)cc1	3.5	1.2	3.2	1.7	-5.6	10.3	·
O=C(CNC(=O)c1ccc(-c2ccccc2)cc1)Nc1cccc(CO)c1	1.8	2.3	·	6.8	·	-0.8	·
Cc1cc(C(=O)OCC(=O)Nc2ccc(F)cc2)c(C)o1	7.4	1.2	-1.6	78.8*	1.5	6.2	78.3*
CCCn1c(SCC(=O)NCc2ccc3c(c2)OCO3)n[nH]c1=O	-4.3	2.9	·	-7.0	2.2	3.3	·
O=C(ON=C1CCN(S(=O)(=O)c2ccccc2)CC1)c1ccc(F)cc1	6.5	8.8	2.0	87.2*	1.6	5.4	84.0*
O=C(O/N=C/c1cccc([N+](=O)[O-])c1)C1CC1	21.6	8.8	1.7	92.0*	8.5	5.7	77.8*
Cc1nc(NC(=O)COC(=O)c2cc3c(s2)CCC(C)C3)c(Cl)cc1Cl (centres undefined)	9.9	-3.3	-6.3	16.6	0.5	-1.5	·
